Results as given in the supplement of paper PMC4166925.
± gives the standard deviation of the averaged measurements. Over roughly 33,000 sequences, “E-score (dimensionless, -0.5 to 0.5)” has its median near -0.049; the highest 2% begin near 0.37. For the sample, the highest values were picked, then their nearest neighbours and some sequences at random.

System: T1, PmTbr T-box DNA-binding domain (GST fusion)
T1 sequence: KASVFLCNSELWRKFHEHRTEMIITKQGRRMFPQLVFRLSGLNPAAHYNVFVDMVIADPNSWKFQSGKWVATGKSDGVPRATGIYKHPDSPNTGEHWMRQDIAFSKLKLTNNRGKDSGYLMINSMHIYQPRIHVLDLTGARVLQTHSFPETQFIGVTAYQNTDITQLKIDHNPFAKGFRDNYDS
Test: PBM E-score of 8-mer (E-score (dimensionless, -0.5 to 0.5)); Tbr is Tbrain of the sea star Patiria miniata (Pm) or the sea urchin Strongylocentrotus purpuratus (Sp); higher = stronger binding preference
Settings: the construct has about 5 more residues each side
Method in brief: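 Using the Universal PBM Analysis Suite, every ungapped 8-mer received an enrichment E-score averaged over duplicate arrays. Probe intensities came from double-stranded Universal Agilent oligonucleotide arrays incubated with 200 nM GST-fused Tbr T-box DNA-binding domain in PBS (pH 7.5). That protein was expressed in BL21 E. coli at 20 °C and purified by glutathione affinity chromatography.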

Sequence | PBM E-score of 8-mer
CTCAAATA | -0.321 ± 0.072
GGTCACAA | 0.212 ± 0.048
CCGCTAAC | 0.169 ± 0.038
GTAACACA | 0.3374 ± 0.0018
ACACCACG | 0.3698 ± 0.0022
ACGGCTCT | -0.15 ± 0.033
GCGGTGCC | 0.0932 ± 0.011
GTACAGCA | -0.0813 ± 0.032
TGTGCCAA | 0.351 ± 0.013
CATAACAC | 0.42 ± 0.0089
ACGGAAAT | -0.189 ± 0.071
CACGGTCG | 0.0491 ± 0.014
ATCTCACA | 0.372 ± 0.021
ATGCCCAC | -0.186 ± 0.051
ACTGACAA | 0.166 ± 0.009
ACTAGTCA | 0.164 ± 0.044
GAGTGTGC | 0.2606 ± 0.00088
GAGGAATA | -0.274 ± 0.02
TCACCCGA | 0.0689 ± 0.025
AGGGTGCG | 0.356 ± 0.052
CTTTGCTC | -0.0392 ± 0.02
ACTTAAGA | -0.0828 ± 0.02
CACACCCC | 0.416 ± 0.013
CTGGTGTC | 0.341 ± 0.023
ACCGGTCC | -0.276 ± 0.048

Sequence | PBM E-score of 8-mer
ATCACGAG | 0.167 ± 0.054
CGCACATC | 0.298 ± 0.055
AGGCGTCA | 0.4194 ± 0.0035
CACCTTAC | 0.394 ± 0.0074
AGGAGAAA | -0.109 ± 0.19
CCTACCCC | -0.152 ± 0.039
CAGGTGCG | 0.4533 ± 0.0028
CCACTGCC | -0.17 ± 0.095
CTAGTCCC | -0.132 ± 0.064
TATAGCAA | -0.0376 ± 0.033
AGCGCTAA | 0.362 ± 0.02
CCAAGGGA | 0.0414 ± 0.029
GGTAACAA | 0.198 ± 0.056
CCACCCTC | 0.0601 ± 0.017
ACGCGAAC | 0.203 ± 0.043
GGTTCGAC | 0.0606 ± 0.091
ACAACACG | 0.251 ± 0.017
AGTGTCCC | 0.176 ± 0.004
GATAACCC | 0.0272 ± 0.031
CAAACTGG | 0.102 ± 0.039
AAGTGAGA | 0.429 ± 0.0088
GAACTATC | -0.095 ± 0.022
CACCTACA | 0.407 ± 0.013
AGTCACAG | 0.135 ± 0.054
AGCGCGAT | 0.291 ± 0.0076

Sequence | PBM E-score of 8-mer
CCGTTGGC | 0.151 ± 0.01
CGGCCCTA | -0.249 ± 0.019
AGCACCGA | -0.00405 ± 0.11
CAGCGTGA | 0.266 ± 0.0088
ACGACACG | 0.225 ± 0.062
TATGCGAA | 0.157 ± 0.0088
CCGTTAGA | 0.0408 ± 0.021
CGTGTGTA | 0.00111 ± 0.014
GACACAGC | 0.1102 ± 0.00023
TAACCTCA | -0.152 ± 0.0019
CGTGTTAC | 0.349 ± 0.015
CGACCTGC | 0.196 ± 0.043
CTGGGACA | -0.223 ± 0.073
CTTGTAGC | 0.0941 ± 0.012
CGCGTGAC | 0.342 ± 0.0057
CAGAACCA | -0.232 ± 0.018
GATTTTGC | 0.189 ± 0.061
GGGCGTGA | 0.429 ± 0.0092
ATCGCTTC | 0.0264 ± 0.017
TACCTCGA | -0.0364 ± 0.012
GTGTGACA | 0.4709 ± 0.0035
CTAATAGC | 0.0155 ± 0.017
GTGTCAAC | 0.466 ± 0.007
GTTGTTGA | 0.245 ± 0.029
CTTTATGA | -0.00777 ± 0.018

Sequence | PBM E-score of 8-mer
CTCCATTC | -0.243 ± 0.042
ACCACCAA | 0.0394 ± 0.048
CTCACCGC | 0.055 ± 0.076
CTCCCAAC | -0.0412 ± 0.0027
GGTCAACA | 0.123 ± 0.0043
GTCGCGAC | 0.385 ± 0.0054
AACCTACC | -0.0696 ± 0.071
AGTTAGCA | 0.32 ± 0.023
CTTAGCGA | 0.184 ± 0.025
CAGCTTGG | 0.0903 ± 0.044
TATCTACA | -0.0338 ± 0.029
TACACATA | 0.115 ± 0.032
CGGTGTAG | 0.134 ± 0.1
AGATTTTC | 0.0361 ± 0.063
ATGTCATC | -0.0845 ± 0.035
AAGTGCCG | 0.289 ± 0.025
GATGAAGA | -0.134 ± 0.051
AGGTGCTC | 0.0655 ± 0.042
ACAGTGTG | 0.324 ± 0.025
CACTTGCA | 0.349 ± 0.0093
AAGGCGAT | 0.0522 ± 0.036
GGGGTTGA | -0.000915 ± 0.043
GTTAAGCA | 0.0703 ± 0.02
ACGTGACG | 0.346 ± 0.0083
CAGTGAGA | 0.181 ± 0.028

Sequence | PBM E-score of 8-mer
GTGCGAAA | 0.4814 ± 0.0014
GAAGTGTC | 0.454 ± 0.0065
AGCTAACA | 0.209 ± 0.033
GAATGGGA | -0.214 ± 0.011
GGTAGAGA | -0.124 ± 0.0055
ATGTTAAC | 0.161 ± 0.015
GCACAGCC | -0.192 ± 0.031
GTCGCCAA | 0.288 ± 0.038
GAACCGTC | -0.07 ± 0.048
AATCACAG | 0.0723 ± 0.038
CCTAAAAC | -0.00751 ± 0.035
GGTCGAGA | -0.252 ± 0.058
CACTCTAG | 0.223 ± 0.0029
CGCAGCCA | 0.00214 ± 0.11
GCTGACCC | -0.159 ± 0.14
AATGTTAA | -0.0297 ± 0.11
AAGTGTGG | 0.3837 ± 0.00044
AGGTGCCA | 0.4761 ± 0.0036
ATCATAGC | 0.0043 ± 0.09
GTGAGAGA | 0.319 ± 0.015
ACACCCTG | 0.426 ± 0.026
TAGTTCGA | 0.16 ± 0.056
AACACCGG | 0.155 ± 0.04
GCACCTGC | 0.395 ± 0.018
ACTACCTC | -0.248 ± 0.022

Sequence | PBM E-score of 8-mer
GATAACAC | 0.4169 ± 0.0014
CGCGCGAG | 0.27 ± 0.023
ACTAACAA | 0.214 ± 0.032
ACGTTCAC | 0.227 ± 0.06
GGCGCTAC | 0.346 ± 0.037
AATAGGTG | 0.428 ± 0.013
CTTAGGAA | -0.24 ± 0.011
ACCACCTC | 0.341 ± 0.027
CGGTGAGA | 0.236 ± 0.0071
CTTAGCAA | 0.0581 ± 0.031
CGAGGGAG | -0.0838 ± 0.048
TAGTGCGA | 0.4056 ± 0.0024
GGTGACAC | 0.4691 ± 0.0035
TATGGTGA | 0.074 ± 0.043
CTGACGAA | 0.0955 ± 0.048
GACCTACC | -0.153 ± 0.0062
GGCGCGAA | 0.4607 ± 0.0017
AGCGTGAA | 0.381 ± 0.004
AATCGCAG | 0.0445 ± 0.062
CTCACCAC | 0.209 ± 0.054
AGGCGTTG | 0.369 ± 0.0053
CACCTTCA | 0.436 ± 0.0071
AGTAGAGC | 0.00365 ± 0.047
AGCACCAC | 0.115 ± 0.054
GGTGAGAC | 0.3824 ± 0.0024

Sequence | PBM E-score of 8-mer
AGCTAACG | 0.157 ± 0.031
GCAATTCA | 0.0777 ± 0.042
ACTCGCAG | 0.0856 ± 0.036
GAACGCTA | 0.0135 ± 0.049
TACAACGA | -0.18 ± 0.034
CCCGACAC | 0.388 ± 0.012
AAAGTGTT | 0.429 ± 0.014
GATTCACC | -0.167 ± 0.0053
AGGTGTTC | 0.4091 ± 0.0032
AGACCCCT | -0.245 ± 0.086
CGTGTCAC | 0.3865 ± 0.0037
TGTGAAAA | 0.38 ± 0.057
CGTCCCAG | -0.151 ± 0.0033
CACACTGC | 0.168 ± 0.039
ACCGACAA | -0.0367 ± 0.05
GCTACAGC | -0.2 ± 0.12
CTTGTTAA | 0.236 ± 0.09
CAATATCG | 0.06478 ± 0.00031
CCTCACAC | 0.475 ± 0.005
TACTTTCA | 0.0461 ± 0.077
ATTGACAA | 0.304 ± 0.043
AGTGTGAT | 0.463 ± 0.0063
